Measurements: PubChem BioAssay AID651784 (National Center for Advancing Translational Sciences (NCATS), 2012)
Records with an inconclusive call do not appear. Calls of active or inactive are those of the source. Calls come from the whole dose curve; as a rule, active = well fitted inhibition curve with a large enough effect; inconclusive = small, poorly fitted or top-dose-only effect; inactive = no such curve, though single readings can be large or run the other way.

Assay: Acumen qHTS Assay for Inhibitors of the mTORC1 Signaling Pathway in MEF (Tsc2-/-, p53-/-) Cells: Hit Validation; note: nearly all actives have a fitted effect of over 65% in size
Details: Acumen imaging; activity change, negative = inhibition: at 37.3 µM (top of the series)
Excerpt: The mammalian target of rapamycin (mTOR) is an intracellular serine/threonine kinase Aberrant regulation of mTOR signaling plays a causative role in a number of human diseases, including cancer, benign tumors such as lymphangioleiomyomatosis (LAM) and Tuberous Sclerosis Complex (TSC), and metabolic diseases such as diabetes and obesity. This project aims to identify inhibitors of ribosomal protein S6 (rpS6) phosphorylation. The phosphorylation of rpS6 is a key event downstream of mTOR activation. The assay uses a phospho-specific antibody of phospho-rpS6 to detect inhibitors of mTOR activation. Mutations in the Tsc1 and Tsc2 genes are the underlying genetic lesions responsible for TSC, causing constitutive activation of the mTORC1 pathway and leading to profound effects on cell metabolism. Aberrant metabolism in cancer has recently received significant attention as a target to develop therapeutic agents in the treatment of cancer.1 As Tsc2-/- cells have lost the ability to respond to energy and growth factor deprivation, these cells are unable to properly down regulate cellular biosynthetic processes in response to metabolic stress, and are thus extremely sensitive to glucose deprivation-induced death.2 A central goal of this project is to explore the unique cell survival and metabolic properties of cells with Tsc1 or Tsc2 by screening for compounds that selectively target the Tsc2-/- MEFs by screening both Tsc2-/- and WT MEF cell lines. We hope to better understand these aspects of TSC physiology in order to exploit them for therapeutic benefit.
NIH Molecular Libraries Probe Production Centers Network [MLPCN]
NIH Chemical Genomics Center [NCGC]
Assay Submitter (PI): Blenis, John; Harvard University
For quantitative high throughput analysis of mTORC1 signaling, we developed a cell-based assay for immuno-fluorescence based detection of rpS6 phosphorylation on the Acumen Explorer that will be used a platform for the primary small molecule screen. Mouse embryonic fibroblasts (MEFs) are cultured in 1536-well plates using DMEM + 10% FBS. Twenty-four hrs after plating, test compounds (solubilized in DMSO) are delivered and incubated with the cells for 24 hrs at 37 degree Celsius. Following the incubation, media with compound is aspirated and the cells are fixed in 4% paraformaldehyde (PFA) containing PBS + 0.2% TX-100. Next, PFA is aspirated, cells are washed two times with PBS plus 0.2% TX-100 and the cells are blocked for 1 hr at room temperature (blocking buffer: LiCOR Blocking Buffer plus 0.2% TX-100). This is followed by aspiration and staining with Alexa-488 conjugated-phospho-rpS6 Ser235/236 antibody for 2 hours at room temperature (Cell Signaling Technology # 4803, 1:50 dilution in blocking buffer). Cells are washed two times with PBS plus 0.2% TX-100, and stained with 10 uM propidium iodide (PI) for 20-25 minutes for cell number measurement (1:500 dilution of Hoescht staining is also added for IN Cell imaging). The plates are scanned on the Acumen Explorer laser scanning instrument (TTP Labtech) using the 488nm laser for simultaneous excitation of the Alexa-488 and PI. […] Fluorescence emission from the PI stain is selected using a 575-640 nm band pass filter. The normalized phospho-S6 staining is calculated as the ratio of the integrated Alexa 488 intensity divided by the integrated PI intensity for the single concentration rapamycin control (7.5 nM) and DMSO columns. […] Inhibition of the pathway is defined based on the normalized phospho-S6 intensity in rapamycin treated cells. Active cells are defined as those with a normalized phospho-S6 staining above this threshold, and each treatment is reported as the % positive cells in the well, where thresholds are defined by selecting wells with the highest and lowest signal and differentiating between the % non-active and % active populations. In addition to the pathway specific phospho-S6 endpoint, the number of PI stained cells from the Acumen is recorded as a measure of cell viability. […]
Potency is the fitted concentration of half-maximal effect.

SMILES	activity change, negative = inhibition	Potency
COc1ccc(OCc2nc3c4c(-c5ccccc5)c(-c5ccccc5)oc4ncn3n2)cc1	3.1%	–
Cc1cccc(CSCCNC(=O)CN(c2ccccc2)S(=O)(=O)N(C)C)c1	3.74%	–
COC(=O)CN1C(=O)C(C)(C)c2cc(S(=O)(=O)Nc3ccc(Br)cc3F)ccc21	–	9.27 µM (active)
Cc1ccc(C(=O)c2cn(CC(=O)NCc3ccccc3Cl)c3nc(C)ccc3c2=O)cc1	-14.2%	–
COc1ccc(CNC(=O)c2cccc(N3CCCS3(=O)=O)c2)cc1OC	–	5.21 µM (active)
CCN1CCOC(=O)C1CC(=O)Nc1cccc(OC)c1 (stereo not given)	-21.3%	–
CCOC(=O)C(Cc1c[nH]c2ccccc12)NC(=O)COc1ccc(Cl)cc1 (stereo not given)	-4.4%	–
CCC(C)S(=O)(=O)c1oc(-c2cccs2)nc1S(=O)(=O)c1ccccc1 (stereo not given)	–	0.927 µM (active)
CCCCN(CC)CCNC(=O)C1CCN(c2nnc(C)c3c(C)n(-c4ccc(C)cc4)nc23)CC1	-14.5%	–
CS(=O)(=O)CCNCc1ccc(-c2ccc3ncnc(Nc4ccc(OCc5cccc(F)c5)c(Cl)c4)c3c2)o1	5.21%	–
CCc1ccc(NC(=O)CSc2nccn2C2CCCC2)cc1	-3.21%	–
O=C(CC1(O)C(=O)N(CCc2ccccc2)c2ccc(Br)cc21)c1ccccc1O (stereo not given)	–	6.56 µM (active)
Cc1ccccc1C(=O)N1CCN(CCc2ccccn2)CC1	-26.5%	–
COCc1oc2ccc(NS(=O)(=O)c3ccc(C)cc3)cc2c1C(=O)OC	-61.3%	–
COc1ccc(N(C)C(=O)c2cc(S(=O)(=O)N3CCc4ccccc43)cn2C)c(OC)c1	18.7%	–
Cc1ccc(C)c(Cn2c3ccccc3c3cnn(CC(=O)NC(C)CCc4ccccc4)c(=O)c32)c1 (stereo not given)	–	7.36 µM (active)
Cc1ccc(C(=O)CC2(O)C(=O)N(Cc3ccccc3F)c3ccccc32)cc1 (stereo not given)	-11.8%	–
Brc1ccc(Nc2c3c(nc4nncn24)CCC3)cc1	7.81%	–
COc1ccc(S(=O)(=O)N(CCc2ccccc2)CC(=O)Nc2cccc(OC)c2)cc1	-19.2%	–
CCSc1oc(-c2ccc(F)cc2)nc1S(=O)(=O)c1ccc(C)cc1	-25.8%	–

SMILES	activity change, negative = inhibition	Potency
CCOc1ccc(Nc2nc(-c3cccc(Cl)c3)c3c(n2)-c2ccccc2OC3)cc1	6.48%	–
O=C(Nc1ccc(F)c(Cl)c1)c1cc(S(=O)(=O)N2CCCc3ccccc32)ccc1F	-51.1%	–
CCS(=O)(=O)c1ncc(Cl)c(C(=O)NCc2ccc(OC)cc2)n1	–	6.56 µM (active)
O=C(Cn1c(=O)c2ccccc2n(CC(=O)Nc2ccc(Cl)cc2)c1=O)NCCc1ccccc1	0.576%	–
CCS(=O)(=O)c1ncc(Cl)c(C(=O)N(Cc2ccccc2)c2ccc(OC)cc2)n1	–	2.93 µM (active)
CCc1ccc(S(=O)(=O)c2c(C(=O)c3ccc(C)c(C)c3)cnc3ccccc23)cc1	5.96%	–
CCCN1C(=O)C(Cc2nc3ccccc3c(=O)n2CC)c2cc(Br)ccc21 (stereo not given)	4.78%	–
CN1CCN(C(CNC(=O)C(=O)Nc2cccc(Cl)c2)c2ccc3c(c2)OCO3)CC1 (stereo not given)	-4.53%	–
Cc1ccc2occ(CC(=O)Nc3ccc(Cl)c(C(F)(F)F)c3)c2c1	-19.2%	–
CCOC(=O)Cn1c(=O)c2c(nc(N3CCOCC3)n2Cc2ccccc2)n(C)c1=O	–	2.93 µM (active)
COc1ccc(OC)c(Nc2c3c(nc4ccccc24)CCC3)c1	–	3.29 µM (active)
O=C(Nc1cccc(NC(=O)c2ccccc2Cl)c1)c1cccc(Br)c1	-1.41%	–
COC(=O)c1ccccc1NC(=O)CSc1n[nH]c(CC(C)C)n1	5.05%	–
Cc1cccc(Nc2nnc(-c3ccc(C)c(S(=O)(=O)N4CCN(C)CC4)c3)c3ccccc23)c1	-6.53%	–
COc1ccc(-n2ncc3c(NCCCOC(C)C)ncnc32)cc1	1.17%	–
Cc1cccc(-n2nnnc2S(C)(=O)=O)c1	-92%	–
Cc1ccc(C(=O)Nc2c(C(=O)NCc3ccc(Cl)cc3)sc3nc(C)cc(C)c23)cc1	-89.8%	–
CC1=Nc2cc(C(=O)NC3CCCC3)ccc2Sc2ccc(Br)cc21	-107%	–
CCCCOc1cccc(C(=O)N2CCN(CCc3ccncc3)CC2)c1	0.726%	–
CCOC(=O)Cc1ccc(NC(=O)n2ncc3cc(Cl)ccc32)cc1	–	8.26 µM (active)
